Laboratory results published in PubChem BioAssay (NCI).
The panel holds about 83,000 compounds, 20% with a hit somewhere; the sample as a whole holds those more often.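 Each cell line was grown in a 96-well plate and treated with one concentration of compound for 48 hours. Values below 10 were considered active.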 Activity calls are given as the source filed them.

What was measured:
Assay in all cases: NCI-60 one-dose screen, 48 h (100 = growth as untreated, 0 = no growth, -100 = all killed)
Conditions in all cases: 10 µM unless noted
[1] = tested on: NCI-H23 lung
[2] = tested on: NCI-H226 lung
[3] = tested on: NCI-H322M lung
[4] = tested on: HOP-62 NSCLC
[5] = tested on: NCI-H460 lung
[6] = tested on: HOP-92 NSCLC
[7] = tested on: NCI-H522 lung
[8] = tested on: A549/ATCC NSCLC
[9] = tested on: 786-0 renal
[10] = tested on: COLO 205 colon

Measured: growth

COC(=O)[C@]12CC[C@@H](C)[C@H](C)[C@@H]1C1=CC[C@@H]3[C@@]4(C)C[C@@H](OC(=O)/C=C/c5ccccc5)[C@H](O)[C@@](C)(CO)[C@@H]4[C@H](O)C[C@@]3(C)[C@]1(C)CC2
inactive: [3] 37.9% | [4] 11.6%
active: [1] 4.71% | [2] 0.734% | [5] -39.6% | [6] -3.66% | [7] -59.6% | [8] 5.1% | [9] -29% | [10] -58.6%

O=C1NC(=O)/C(=C/c2ccc3nccc(-c4ccncc4)c3c2)S1
active: [1] -17.4% | [2] -54.5% | [3] -50.8% | [4] -36.1% | [5] -2.65% | [6] -41.1% | [7] -95.6% | [8] -51.8% | [9] -41.6% | [10] -56.6%

FC(F)c1nc2ccccc2n1-c1nc(N2CCOCC2)nc(N2CCOCC2)n1
active: [1] 0.202% | [2] -3.17% | [3] -22.6% | [4] -15.1% | [5] 7.27% | [6] -32.2% | [7] -1.95% | [8] -17.2% | [9] -32.8% | [10] -25.1%

CC1(C=O)NC(=O)NC1=O (stereo not given)
inactive: [1] 105% | [2] 92.8% | [3] 102% | [4] 68.4% | [5] 108% | [6] 96.4% | [7] 77.1% | [8] 55.7% | [9] 104% | [10] 100%

CCCCCCCC(=O)SCC/C=C/[C@@H]1CC(=O)NCc2nc(co2)C2=N[C@@](C)(CS2)C(=O)N[C@@H](C(C)C)C(=O)O1
active: [1] -2.47% | [2] -10.4% | [3] -18.5% | [4] -6.6% | [5] 3.41% | [6] -15.5% | [7] -10.2% | [8] -2.81% | [10] -41.3%
inactive: [9] 10.2%

COc1c(OCCCN2CCOCC2)ccc2c3n(c(=NC(=O)c4cnc(N)nc4)nc12)CCN3
active: [3] -12.6% | [5] 9.88% | [6] -14.6% | [7] 9.59% | [8] -5.58% | [9] -4.92% | [10] -18.6%
inactive: [1] 20.6% | [2] 23.7% | [4] 12.4%

COc1ccc(/C(C)=C(\c2ccc(Cl)cc2)c2ccc(OCCN3CCCCCC3)cc2)cc1
inactive: [1] 51.3% | [2] 60.6% | [3] 79.5% | [4] 48.4% | [5] 32.3% | [6] 79.5% | [7] 51.5% | [8] 39.4% | [9] 59.7% | [10] 17.2%

O=c1[nH]c([C@@H]2CCCN2)nc2c1oc1ccc(Cl)cc12
inactive: [1] 60.7% | [2] 51.8% | [3] 56% | [4] 47.2% | [5] 34.4% | [6] 39.8% | [7] 24.7% | [8] 37.9% | [9] 84.4% | [10] 12%

CN1CC[C@@H](c2c(O)cc(O)c3c(=O)cc(-c4ccccc4Cl)oc23)[C@@H]1CO
active: [1] -26.5% | [2] 7.7% | [3] -1.67% | [4] -21.2% | [5] 4.14% | [6] -2.24% | [7] -13.8% | [8] 4.56% | [9] 4.31% | [10] -64.5%

COC(=O)N[C@@H](C)CNc1nccc(-c2cn(C(C)C)nc2-c2cc(Cl)cc(NS(C)(=O)=O)c2F)n1
inactive: [1] 59.2% | [2] 94.9% | [3] 78.7% | [4] 72.7% | [5] 91.2% | [6] 49.7% | [7] 44.2% | [8] 53.4% | [9] 48.6%
active: [10] 4.94%

CCN(CC)CCOc1ccc(/C(=C(\C)c2ccc(Cl)cc2)c2ccc(Cl)cc2)cc1
active: [10] 8.85%
inactive: [1] 60.7% | [2] 102% | [3] 87.3% | [4] 95.2% | [5] 36.4% | [6] 80.5% | [7] 81.7% | [8] 45.2% | [9] 60.2%

Cc1cc(N(CCNc2ccnc3cc(Cl)ccc23)Cc2ccc3c(c2)OCO3)nc(N2CCN(C)CC2)n1
inactive: [1] 56.6% | [2] 75.7% | [3] 41.5% | [5] 18.2% | [8] 26%
active: [4] 0.334% | [6] -10.2% | [7] 7.7% | [9] -6.41% | [10] -67.1%

O=C(Nc1ccc(C2=NCCCN2)cc1)c1ccc(C(=O)Nc2ccc(C3=NCCCN3)cc2)nc1
inactive: [1] 102% | [2] 101% | [3] 111% | [4] 97.2% | [5] 107% | [6] 131% | [7] 96.1% | [8] 141% | [9] 96.6% | [10] 125%

C#Cc1cccc(Nc2ncnc3cc(OCCOC)c(OCCOC)cc23)c1
active: [3] 0.463% | [7] -6.57%
inactive: [1] 74.9% | [2] 75.4% | [4] 63% | [5] 55.8% | [6] 72.8% | [8] 41.5% | [9] 57.5% | [10] 60.8%

CCN1CCN(Cc2ccc(-c3cc4c(N[C@H](C)c5ccccc5)ncnc4[nH]3)cc2)CC1
inactive: [1] 42.3% | [2] 50.9% | [4] 28.5% | [5] 21.9% | [6] 21.4% | [8] 17.5% | [9] 50.3%
active: [3] -2.25% | [7] 6.19% | [10] -21.4%

NC1=Nc2cc(OCCCN3Cc4ccccc4C3)c(OCC3CC3)cc2C12CCCC2
inactive: [1] 77.2% | [2] 80.7% | [3] 91.6% | [4] 77% | [5] 69.8% | [6] 40.7% | [7] 39.7% | [8] 64.4% | [9] 55.6%
active: [10] -62.5%

OCCNC(=S)Nc1ccc(-c2nc(N3C[C@H]4CC[C@@H](C3)O4)c3cccn3n2)cc1
inactive: [1] 17.4% | [3] 19.3% | [5] 11% | [7] 13.3%
active: [2] 0.203% | [4] -14.3% | [6] -21.2% | [8] -1.6% | [9] 1.86% | [10] -8.64%

CN1CC[C@H](c2c(O)cc(O)c3c(=O)cc(-c4ccccc4Cl)oc23)[C@H](O)C1
active: [1] -17.3% | [2] 3.69% | [3] -5.32% | [4] -17.2% | [5] 3.22% | [6] -6.87% | [7] -23.9% | [8] 5.9% | [9] 7.41% | [10] -55%

C=CC(=O)Nc1cc2c(Nc3ccc(F)c(Cl)c3)ncnc2cc1C#CC(C)(C)N1CCN(C)CC1
active: [1] -88.9% | [2] -97.4% | [3] -86% | [4] -88.3% | [5] -77% | [6] -91.3% | [7] -73.7% | [8] -82% | [9] -96.3% | [10] -71.7%

CC/C=C\C[C@H]1C/C=C2/C(=O)C=C[C@@H]2C/C=C\CCCC(=O)O1
inactive: [3] 16.7% | [4] 44.2%
active: [1] -12.5% | [2] -54.8% | [5] -33.7% | [6] -36.6% | [7] -45.1% | [8] -25.2% | [9] -79.9% | [10] -13.1%

O=C1C=CC2(NN=C(c3ccccc3)N2c2cccc(Cl)c2)c2cccc(O)c21 (stereo not given)
inactive: [1] 26.3% | [2] 85.6% | [3] 95.1% | [4] 37.9% | [5] 85.1% | [6] 110% | [7] 51.3% | [8] 33.2% | [9] 107% | [10] 103%

Nc1nc(N)c2nc(-c3cccc(O)c3)c(-c3cccc(O)c3)nc2n1
inactive: [1] 82.5% | [2] 78.5% | [3] 47% | [4] 54.1% | [5] 92.8% | [6] 49.5% | [7] 49.3% | [8] 75.1% | [9] 65.7% | [10] 79%

O=C1C=CC2(NN=C(c3ccccc3)N2c2ccccc2)c2cccc(O)c21 (stereo not given)
active: [1] 9.65%
inactive: [2] 51.9% | [3] 83.9% | [4] 21.5% | [5] 34.1% | [6] 117% | [7] 28.7% | [8] 14.8% | [9] 102% | [10] 80.8%

O=C1C=CC2(NN=C(c3ccccc3)N2c2ccc(Cl)cc2)c2cccc(O)c21 (stereo not given)
inactive: [1] 13.6% | [2] 60.5% | [3] 89.5% | [4] 26.5% | [5] 64.3% | [6] 125% | [7] 51.1% | [8] 22.3% | [9] 93.4% | [10] 94.5%

CN1CCN(CCCOc2cccc3nc(Nc4ccc(Cl)c(C(F)(F)F)c4)ccc23)CC1
active: [5] -19.3% | [7] -40.6% | [8] 6.87% | [9] -42.9% | [10] -61.6%
inactive: [1] 18.8% | [2] 77.1% | [3] 15.9% | [4] 15.5% | [6] 10.2%

C/C(=C(/c1ccc(Cl)cc1)c1ccc(OCCN2CCCC2)cc1)c1ccccc1
inactive: [1] 71.2% | [2] 83.3% | [3] 82.5% | [4] 90% | [5] 41.5% | [6] 84.2% | [7] 58.9% | [8] 66.7% | [9] 75.2% | [10] 24.3%
